A selection: hits, their analogues and other compounds. The true share with any hit is near 4%.
HIF-2a inh: blocks HIF-2a reporter activity; inhibition, % at 18.8 µM; AID 624352; 786-0 RCC cells HIF-2a reporter, luciferase luminescence, overnight; actives 0.72% (n = 360,000);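 active means inhibition of the luminescence signal of 40% or more relative to plate controls, in a single-dose primary screen at 18.75 µM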
TWEAK-Fn14 inh: TWEAK-Fn14 signaling inhibition | TWEAK-stimulated Fn14 reporter cells, luciferase luminescence, 8 h | inhibition, % at 10 µM | actives 2% (n = 360,000) | AID 1159606; in the data active means inhibition above about 50%
CF NFkB block: blocks PAF-induced NF-kB reporter in cystic fibrosis cells. KKLEB NF-kB-GFP reporter, GFP fluorescence overnight. inhibition, % at 5 µM. actives 0.86% (n = 360,000);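 active means at least 50% inhibition at 5 µM, scaled per plate between neutral and stimulator controls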;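 further: PAF is a Pseudomonas aeruginosa culture filtrate used as stimulus; plate controls were PAF-stimulated DMSO wells for no effect and unstimulated DMSO wells for full effect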
KKLEB cytotox: CF airway cell cytotoxicity counter-screen | KKLEB CF airway cells viability, ATPlite luminescence, overnight; stronger effect = lower value; cells stimulated with P. aeruginosa culture filtrate | actives 0.36% (n = 360,000) | activity change (cytotoxicity), % at 5 µM;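 active means corrected activity change at or below -50% at 5 µM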
TROY signal inh: blocks TROY-dependent signaling in reporter cells; Q293 LMP1-TROYcd NF-kB luciferase reporter, 4 h; inhibition, % at 10 µM; actives 0.98% (n = 360,000); AID 1347056;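 active means compounds whose plate-normalised and pattern-corrected inhibition of the luciferase reporter signal at the single screening dose is 50% or more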
Peg3 promoter: Peg3 promoter activity inhibition. HeLa PEG-Prom luciferase reporter, luminescence, overnight. AID 588405. inhibition, % at 20 µM. actives 1.7% (n = 360,000);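 active means inhibition of at least 50% at 20 µM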
Starred values were filed as active, the others as inactive; nt = not tested or not shown.

SMILES	HIF-2a inh	TWEAK-Fn14 inh	CF NFkB block	KKLEB cytotox	TROY signal inh	Peg3 promoter
CCN(CC)C(=O)CSc1nnc([C@@H](N)C(C)C)o1	5.2	-18.4	1.1	-8.7	10.9	-6.4
Cc1c(CCC(=O)N2CCC(C(=O)O)CC2)c(=O)oc2cc3oc4c(c3cc12)CCCC4	58.1*	41.4	9.7	-12.0	24.9	-40.4
NC(Cc1ccccc1)c1csc(Nc2nncc3ccccc23)n1 (centres undefined)	-24.6	-6.4	23.1	-8.3	-32.7	95.8*
COc1ccc(N2CCN(C(=O)CSc3nc4[nH]ncc4c(=O)n3-c3cccc4ccccc34)CC2)cc1	30.4	20.7	-2.2	5.2	-2.9	26.2
C=C1C(=O)[C@]23C[C@H]1CCC2[C@@]1(C)C(C[C@@H]3O)[C@](C)(C(=O)OC)CC[C@@H]1O (some centres undefined)	98.8*	97.7*	90.3*	-73.4*	59.3*	100.4*
O=C(COC(=O)c1ccc2c(c1)C(=O)N(Cc1ccco1)C2=O)NCC(F)(F)F	4.8	22.7	2.4	-2.6	15.9	4.0
Cc1sc2ncnc(N3CCC(C(=O)Nc4nc(-c5cccs5)cs4)CC3)c2c1C	-5.3	67.1*	2.8	-7.3	25.2	-43.7
Cc1ccccc1NC(=O)c1sc2nc3c(c(-c4ccco4)c2c1N)CCC3	-11.5	3.0	-4.2	0.2	-8.5	5.6
COc1ccc(-c2csc(NC(C)=O)n2)cc1OC	-38.9	-20.6	-0.9	-11.9	-6.5	-15.1
COc1ccc(-c2c(C#N)sc(C(N)=O)c2-c2ccc(OC)cc2)cc1	4.7	-4.2	17.9	-9.4	4.5	30.7
CCCCC(=O)NC(=S)Nc1ccc(Cl)c(C(=O)O)c1	8.0	12.9	6.4	4.7	5.7	8.4
COc1ccc(NC2CCCN(C(=O)C3(C)CCCCC3)C2)cc1 (centres undefined)	4.2	-5.0	0.8	10.2	-18.8	4.4
Cc1ccc(C(=O)Nc2c(C)n(C)n(-c3ccccc3)c2=O)cc1S(=O)(=O)N1CCCCC1	0.1	-14.5	15.5	-4.4	13.6	-2.6
CCCC(O)(c1ccc(Cl)cc1)C(CN1CCOCC1)c1ccccc1 (centres undefined)	2.4	-6.7	-1.4	1.8	-2.3	57.3*
C=CCSC1=C(C#N)C(c2ccccc2OCC)CC(=O)N1 (centres undefined)	18.6	-3.8	-0.5	-8.5	-12.6	17.2
Cc1ccc2c(c1)/C(=C/c1ccccc1)C(=O)N2	-7.3	49.6	7.7	2.3	12.9	10.7
Cc1ccc(C)c(N2N=C(C(=O)Nc3ccccc3N3CCCC3)CCC2=O)c1	14.2	19.9	30.8	-1.3	14.9	3.9
CC(C)(C)OC[C@H](NC(=O)c1[nH]cnc1C(=O)Nc1ccccc1F)C(=O)OC(C)(C)C	16.7	7.8	1.8	11.6	-12.4	1.1
CCOC(=O)N1CCN(S(=O)(=O)c2ccc(C)cc2)CC1	18.6	77.2*	-6.0	12.2	17.8	16.0
COc1ccc(-c2cc(C(=O)N3CCN(c4ccccn4)CC3)c3ccccc3n2)cc1	-195.1	39.9	15.7	-60.7*	-48.9	-47.0
Cn1c(=O)c(-c2ccccc2)cc2ccccc21	-157.8	0.7	-22.1	-3.2	-23.5	-148.6
Cc1ccc(-c2cc(-c3ccccc3)no2)c(O)c1	-68.1	75.8*	-6.3	-34.6	52.8*	-101.0
CCOc1cc(/C=C2\C(=O)ON=C2C)ccc1OCc1ccccc1	67.0*	60.6*	-16.4	2.3	-16.7	89.5*
COc1ccc(C(=O)N2N=C(c3ccc(NS(C)(=O)=O)cc3)CC2c2cccs2)cc1 (centres undefined)	7.5	21.7	2.3	-25.7	51.5*	38.9
CCOc1ccc(NC(=O)CCN2C(=S)NC(C)(C)CC2C)cc1 (centres undefined)	7.9	94.3*	9.6	2.7	-2.1	1.4
SMILES	HIF-2a inh	TWEAK-Fn14 inh	CF NFkB block	KKLEB cytotox	TROY signal inh	Peg3 promoter
Cn1c2c(c(=O)n(C)c1=O)C(C(F)(F)F)(C(F)(F)F)N=C(CCC1CCCCC1)N2	10.8	59.5*	23.5	6.7	53.0*	57.9*
O=C(/C=C/c1cn(CC(O)CN2CCCCC2)c2ccccc12)c1cccs1 (centres undefined)	-16.9	3.9	-8.3	-6.2	-27.5	72.6*
CC(=O)Nc1ccc(NC2=CC(=O)c3ccccc3C2=O)cc1	-159.0	1.1	-3.0	1.0	-9.9	-187.7
CC1CCCC(C)N1C(=O)c1ccc(S(=O)(=O)NCc2ccco2)cc1 (centres undefined)	-1.2	59.2	3.6	0.9	-24.7	3.6
Cc1ccc(C(=O)n2nc(-c3cccnc3)nc2N)cc1	20.2	22.4	-0.2	9.9	64.3*	1.6
CC1=C(/C=C/C(=O)O)C(C)(C)CCC1	4.0	-1.3	7.6	-16.3	4.0	10.1
O=C1c2cc([N+](=O)[O-])cc3cc([N+](=O)[O-])cc(c23)C(=O)N1c1ccccn1	36.3	63.9*	14.6	-2.0	-28.3	27.7
O=C(Nc1nnc(-c2ccccc2)s1)c1cc(S(=O)(=O)N2CCOCC2)c(Cl)cc1Cl	-7.6	-55.0	-13.6	-8.2	61.4*	3.8
CC(=O)c1c(C)oc2ccc(N(C(C)=O)S(=O)(=O)c3ccc(Br)cc3)cc12	6.5	31.4	9.7	-11.8	24.6	46.6
FC(F)(F)c1ccc(-c2csc(-c3ccno3)n2)cc1	-128.9	-16.8	-15.1	-21.9	-39.3	-71.2
CCNC(=S)NNC(=O)Cn1c(=O)c2c(ncn2CCOC)n(Cc2ccccc2)c1=O	14.9	93.5*	10.4	2.4	-0.6	13.0
CC(O)CNCCOc1ccccc1-c1ccccc1 (centres undefined)	15.4	-16.8	-1.7	4.8	-11.7	5.1
CC(=O)/C(N)=N/Nc1cccc(Cl)c1	15.2	-12.4	21.2	-1.8	9.8	-11.7
CN(C)c1ccc(C2/C(=C(/O)c3ccc(Br)cc3)C(=O)C(=O)N2C)cc1 (centres undefined)	49.0*	9.7	-5.0	0.6	1.3	15.7
CC(=O)N1c2ccc(S(=O)(=O)NCC3CCC(C(=O)Nc4cccc(C)n4)CC3)cc2CC1C (centres undefined)	9.5	58.8*	7.1	-7.9	22.1	11.1
O=C(Nc1ccc(Cc2nc3ccccc3s2)cc1)c1ccncc1	-18.4	59.4*	5.9	-7.5	27.5	-4.5
Cn1c(=O)c2c(nc(NCCNC(=O)c3ccco3)n2Cc2ccc(F)cc2)n(C)c1=O	7.6	31.1	7.6	-8.9	4.5	-7.3
CCOC(=O)c1c(N2C(=O)C=CC2=O)sc(C)c1C	46.8*	-0.1	22.3	1.7	4.7	105.1*
O=C(NC(Cc1c[nH]c2ccccc12)C(=O)N1CCOCC1)c1cccs1 (centres undefined)	5.7	24.5	-5.8	4.0	-11.1	11.6
CCOc1cc(/C=C2/C(=O)ON=C2C)ccc1OCc1ccc(F)cc1	-1.2	0.3	-13.0	7.8	-12.2	65.0*

Bioassay records as filed in PubChem.
